# The full data set covers some 7,900 targets. This sample favours those with a hit. About 0.6% of all pairs of compound and target were hits. Unmarked numbers belong to inactive results.
# Columns and labels:
# Assay in all cases: log2 fold change, soluble protein after heating vs DMSO (PISA); higher = thermal stabilisation; K562 cells, 10 uM, 30 min; active = over 0.2 and 3.5 SD of the protein, either way, in both replicates (recomputed)
# [1] = compound: NC(=O)Nc1cc(-c2cccc(F)c2)sc1C(=O)N[C@H]1CCCNC1
# Outline: (§1)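 K562 cells at 2×10^6 cells/mL were treated for 30 min with 10 μM compound, and aliquots were heated for 3 min over 48°C-58°C before pooling. Extraction used PBS with 0.5% NP-40 at 4°C, and soluble protein was the supernatant after 21,000xg for 90 min, measured by TMTpro 16plex LC-MS/MS with channel sums equalised. Thermal stability values, relative to control samples and from duplicates, are log2 fold changes.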
# [2] = compound: NC(=O)c1cnc(N[C@@H]2CCCC[C@@H]2N)nc1Nc1cccc(-n2nccn2)c1
# Outline: as §1
# [3] = compound: NC1(c2ccc(-c3nc4ccn5c(=O)[nH]nc5c4cc3-c3ccccc3)cc2)CCC1
# Outline: as §1
# [4] = compound: NCC(=O)Nc1ccc(-n2nc(C(F)(F)F)cc2-c2ccc3c(ccc4ccccc43)c2)cc1
# Outline: as §1
# entinostat = compound: Nc1ccccc1NC(=O)c1ccc(CNC(=O)OCc2cccnc2)cc1 [entinostat]
# Outline: as §1
# vorinostat = compound: O=C(CCCCCCC(=O)Nc1ccccc1)NO [vorinostat]
# Outline: as §1
# citarinostat = compound: O=C(CCCCCCNC(=O)c1cnc(N(c2ccccc2)c2ccccc2Cl)nc1)NO [citarinostat]
# Outline: as §1
# silmitasertib = compound: O=C(O)c1ccc2c(c1)nc(Nc1cccc(Cl)c1)c1ccncc12 [silmitasertib]
# Outline: as §1
# [5] = compound: O=C1NC(=O)C(c2cnc3ccccn23)=C1c1cn2c3c(cc(F)cc13)CN(C(=O)N1CCCCC1)CC2
# Outline: as §1
# [6] = compound: c1cc(OCCN2CCCCC2)cc(-c2n[nH]c3ccc(-c4nnc[nH]4)cc23)c1
# Outline: as §1
# entospletinib = compound: c1cn2cc(-c3ccc4cn[nH]c4c3)nc(Nc3ccc(N4CCOCC4)cc3)c2n1 [entospletinib]
# Outline: as §1
# Chain of UniProt O60313 (O60313 whole entry, looked up): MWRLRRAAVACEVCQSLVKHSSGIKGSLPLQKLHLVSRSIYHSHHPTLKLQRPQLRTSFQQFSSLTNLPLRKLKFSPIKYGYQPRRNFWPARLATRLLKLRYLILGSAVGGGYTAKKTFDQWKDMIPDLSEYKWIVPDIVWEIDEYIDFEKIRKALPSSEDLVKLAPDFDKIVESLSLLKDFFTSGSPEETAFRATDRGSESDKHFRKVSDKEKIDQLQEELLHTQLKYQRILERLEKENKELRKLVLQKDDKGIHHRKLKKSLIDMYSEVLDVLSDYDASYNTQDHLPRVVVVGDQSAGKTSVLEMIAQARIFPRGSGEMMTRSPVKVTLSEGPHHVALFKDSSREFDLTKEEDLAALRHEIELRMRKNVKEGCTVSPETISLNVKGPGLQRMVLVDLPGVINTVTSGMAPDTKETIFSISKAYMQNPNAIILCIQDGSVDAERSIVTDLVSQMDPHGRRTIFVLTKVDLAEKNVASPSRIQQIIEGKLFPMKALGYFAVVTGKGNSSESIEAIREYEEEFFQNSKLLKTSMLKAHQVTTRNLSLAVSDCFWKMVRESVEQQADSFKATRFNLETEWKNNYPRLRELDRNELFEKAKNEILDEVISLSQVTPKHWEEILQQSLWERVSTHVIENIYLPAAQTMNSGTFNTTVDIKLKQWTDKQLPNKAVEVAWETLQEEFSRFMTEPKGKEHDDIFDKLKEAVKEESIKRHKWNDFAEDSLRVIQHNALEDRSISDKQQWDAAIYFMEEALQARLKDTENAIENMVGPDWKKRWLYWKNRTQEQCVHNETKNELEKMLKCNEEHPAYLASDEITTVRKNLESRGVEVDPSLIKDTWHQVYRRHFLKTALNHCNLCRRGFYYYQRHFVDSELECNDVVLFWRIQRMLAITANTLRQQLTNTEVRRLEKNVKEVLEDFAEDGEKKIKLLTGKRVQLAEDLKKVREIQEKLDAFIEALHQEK
# Chain of UniProt Q14978 (Q14978 whole entry, looked up): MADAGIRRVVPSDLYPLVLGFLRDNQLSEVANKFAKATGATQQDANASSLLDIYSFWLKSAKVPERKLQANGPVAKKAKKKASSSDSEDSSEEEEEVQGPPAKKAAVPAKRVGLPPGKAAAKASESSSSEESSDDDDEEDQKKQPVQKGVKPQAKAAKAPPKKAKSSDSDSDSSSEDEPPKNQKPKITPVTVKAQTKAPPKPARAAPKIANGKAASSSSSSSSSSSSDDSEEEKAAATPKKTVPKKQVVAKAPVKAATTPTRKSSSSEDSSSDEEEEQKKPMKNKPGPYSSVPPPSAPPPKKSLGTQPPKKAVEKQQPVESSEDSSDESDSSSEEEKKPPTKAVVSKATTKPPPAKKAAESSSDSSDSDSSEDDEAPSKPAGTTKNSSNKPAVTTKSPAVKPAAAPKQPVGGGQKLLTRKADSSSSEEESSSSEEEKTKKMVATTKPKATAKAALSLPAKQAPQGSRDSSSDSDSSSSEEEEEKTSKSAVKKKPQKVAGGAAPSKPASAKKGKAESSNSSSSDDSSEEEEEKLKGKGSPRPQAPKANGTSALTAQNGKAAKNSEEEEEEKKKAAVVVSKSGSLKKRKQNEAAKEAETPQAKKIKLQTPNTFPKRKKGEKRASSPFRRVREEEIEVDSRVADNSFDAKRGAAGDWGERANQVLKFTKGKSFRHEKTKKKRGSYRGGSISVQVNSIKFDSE
# Chain of UniProt Q96MF7 (Q96MF7 whole entry, looked up): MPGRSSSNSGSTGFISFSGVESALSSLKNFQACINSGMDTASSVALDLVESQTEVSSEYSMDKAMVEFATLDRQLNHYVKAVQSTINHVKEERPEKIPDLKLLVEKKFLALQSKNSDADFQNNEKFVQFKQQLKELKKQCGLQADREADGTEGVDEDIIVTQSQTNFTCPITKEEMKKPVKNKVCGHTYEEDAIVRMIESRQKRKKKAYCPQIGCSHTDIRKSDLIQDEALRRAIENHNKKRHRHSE
# Chain of UniProt Q9H000 (Q9H000 whole entry, looked up): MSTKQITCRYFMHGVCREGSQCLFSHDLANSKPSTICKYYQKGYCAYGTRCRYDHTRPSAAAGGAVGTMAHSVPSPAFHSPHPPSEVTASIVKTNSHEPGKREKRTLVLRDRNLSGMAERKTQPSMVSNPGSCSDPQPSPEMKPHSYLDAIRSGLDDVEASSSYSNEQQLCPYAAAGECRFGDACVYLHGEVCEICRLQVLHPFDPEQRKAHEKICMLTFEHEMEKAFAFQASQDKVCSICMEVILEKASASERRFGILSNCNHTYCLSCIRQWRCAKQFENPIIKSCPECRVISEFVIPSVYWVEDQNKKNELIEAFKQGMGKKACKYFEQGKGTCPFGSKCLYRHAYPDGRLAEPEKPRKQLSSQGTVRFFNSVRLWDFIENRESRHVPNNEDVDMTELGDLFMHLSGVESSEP
# Chain of UniProt Q9BRP4 (Q9BRP4 whole entry, looked up): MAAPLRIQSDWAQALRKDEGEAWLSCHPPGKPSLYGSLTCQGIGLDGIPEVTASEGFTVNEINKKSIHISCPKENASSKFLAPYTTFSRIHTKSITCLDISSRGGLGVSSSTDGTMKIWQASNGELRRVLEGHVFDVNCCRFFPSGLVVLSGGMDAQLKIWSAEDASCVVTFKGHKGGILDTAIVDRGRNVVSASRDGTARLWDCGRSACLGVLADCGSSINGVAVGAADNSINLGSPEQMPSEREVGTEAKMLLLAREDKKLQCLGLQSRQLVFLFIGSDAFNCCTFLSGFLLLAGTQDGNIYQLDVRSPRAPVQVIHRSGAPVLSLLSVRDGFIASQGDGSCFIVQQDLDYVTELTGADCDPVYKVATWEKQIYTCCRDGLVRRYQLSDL
# Chain of UniProt Q8TEM1 (Q8TEM1 whole entry, looked up): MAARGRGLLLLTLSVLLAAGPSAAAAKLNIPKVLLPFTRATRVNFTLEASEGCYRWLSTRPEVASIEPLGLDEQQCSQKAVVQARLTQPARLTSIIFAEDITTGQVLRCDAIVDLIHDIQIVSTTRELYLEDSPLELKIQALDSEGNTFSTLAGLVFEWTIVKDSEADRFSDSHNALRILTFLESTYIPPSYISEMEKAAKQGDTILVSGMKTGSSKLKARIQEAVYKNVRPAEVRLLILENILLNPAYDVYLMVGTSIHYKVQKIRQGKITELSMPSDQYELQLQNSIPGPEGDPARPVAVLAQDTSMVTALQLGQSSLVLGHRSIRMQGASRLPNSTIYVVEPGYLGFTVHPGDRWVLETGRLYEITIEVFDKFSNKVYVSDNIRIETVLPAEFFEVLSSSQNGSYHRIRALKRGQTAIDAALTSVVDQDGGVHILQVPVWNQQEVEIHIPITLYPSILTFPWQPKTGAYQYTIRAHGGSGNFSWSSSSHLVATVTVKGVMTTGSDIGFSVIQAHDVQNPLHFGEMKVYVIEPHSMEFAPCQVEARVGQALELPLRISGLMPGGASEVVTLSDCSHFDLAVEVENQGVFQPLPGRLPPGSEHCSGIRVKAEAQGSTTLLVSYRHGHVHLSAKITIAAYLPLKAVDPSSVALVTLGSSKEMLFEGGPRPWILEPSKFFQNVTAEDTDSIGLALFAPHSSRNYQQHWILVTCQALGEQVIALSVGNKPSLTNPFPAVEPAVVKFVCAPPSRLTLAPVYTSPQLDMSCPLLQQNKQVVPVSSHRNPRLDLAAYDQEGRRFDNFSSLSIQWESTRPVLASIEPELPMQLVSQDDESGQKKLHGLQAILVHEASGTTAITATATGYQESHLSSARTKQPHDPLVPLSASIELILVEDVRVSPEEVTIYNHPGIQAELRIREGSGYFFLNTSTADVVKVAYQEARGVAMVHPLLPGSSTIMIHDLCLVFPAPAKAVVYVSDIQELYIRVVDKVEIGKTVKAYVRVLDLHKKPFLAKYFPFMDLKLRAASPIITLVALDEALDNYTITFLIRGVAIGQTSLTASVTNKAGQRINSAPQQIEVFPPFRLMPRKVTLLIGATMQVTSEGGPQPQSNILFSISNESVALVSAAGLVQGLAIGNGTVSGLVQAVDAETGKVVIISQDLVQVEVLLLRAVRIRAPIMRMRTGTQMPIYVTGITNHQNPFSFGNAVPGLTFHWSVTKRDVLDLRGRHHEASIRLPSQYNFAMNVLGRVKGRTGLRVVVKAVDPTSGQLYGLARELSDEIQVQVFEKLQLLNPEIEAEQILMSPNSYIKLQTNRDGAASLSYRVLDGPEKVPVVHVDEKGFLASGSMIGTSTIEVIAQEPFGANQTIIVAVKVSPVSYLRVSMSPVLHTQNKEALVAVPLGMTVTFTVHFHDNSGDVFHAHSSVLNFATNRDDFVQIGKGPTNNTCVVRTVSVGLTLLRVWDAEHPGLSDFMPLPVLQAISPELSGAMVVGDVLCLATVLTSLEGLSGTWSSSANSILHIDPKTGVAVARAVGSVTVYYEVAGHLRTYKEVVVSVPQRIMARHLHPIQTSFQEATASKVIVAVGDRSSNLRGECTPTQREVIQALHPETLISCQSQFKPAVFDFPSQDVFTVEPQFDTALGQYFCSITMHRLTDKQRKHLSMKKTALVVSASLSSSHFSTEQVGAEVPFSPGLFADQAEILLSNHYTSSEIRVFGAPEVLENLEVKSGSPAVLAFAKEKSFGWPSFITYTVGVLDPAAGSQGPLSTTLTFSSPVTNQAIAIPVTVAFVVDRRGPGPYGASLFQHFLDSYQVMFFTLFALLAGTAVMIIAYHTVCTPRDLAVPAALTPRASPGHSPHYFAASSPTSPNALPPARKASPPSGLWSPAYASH
# Chain of UniProt Q8WV92 (Q8WV92 whole entry, looked up): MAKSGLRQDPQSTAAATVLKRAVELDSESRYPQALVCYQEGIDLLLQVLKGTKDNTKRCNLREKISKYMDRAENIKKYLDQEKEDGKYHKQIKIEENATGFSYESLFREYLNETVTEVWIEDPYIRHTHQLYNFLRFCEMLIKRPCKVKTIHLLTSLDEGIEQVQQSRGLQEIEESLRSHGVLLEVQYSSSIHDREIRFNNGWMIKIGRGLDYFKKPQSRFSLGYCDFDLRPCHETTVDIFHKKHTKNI
# Chain of UniProt O00483 (O00483 whole entry, looked up): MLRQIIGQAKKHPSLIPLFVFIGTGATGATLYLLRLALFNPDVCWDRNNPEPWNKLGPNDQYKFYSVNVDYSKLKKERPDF
Target,log2 fold change [1],log2 fold change [2],log2 fold change [3],log2 fold change [4],log2 fold change (entinostat),log2 fold change (vorinostat),log2 fold change (citarinostat),log2 fold change (silmitasertib),log2 fold change [5],log2 fold change [6],log2 fold change (entospletinib)
NDUFA4 (UniProt O00483),0.026,0.009,-0.075,-0.013,0.061,-0.11,0.037,-0.005,-0.056,-0.098,0.025
NEK3 (UniProt P51956),0.09,0.156,-0.119,0.011,0.016,-0.256,0.099,0.043,-0.017,-0.063,-0.002
OTUD6B (UniProt Q8N6M0),-0.122,-0.121,-0.167,-0.064,0.022,0.215,-0.013,0.059,-0.065,-0.053,-0.028
NUP210 (UniProt Q8TEM1),0.022,-0.173,-0.19,-0.126,0.047,0.054,0.022,-0.033,-0.004,-0.023,-0.125
NPEPPS (UniProt P55786),-0.02,-0.035,-0.046,-0.041,-0.007,0.076,0.048,-0.038,-0.003,-0.03,-0.007
NDUFB7 (UniProt P17568),0.039,-0.015,-0.02,0.055,-0.013,-0.037,0.029,0,-0.094,0.009,-0.074
MYH11 isoform 2 (UniProt P35749),0.056,0.018,-0.017,0.046,0.015,0.121,0.027,-0.003,-0.009,-0.034,-0.047
OPA1 isoform 2 (UniProt O60313),-0.046,-0.054,-0.165,-0.072,0.024,0.033,0.05,-0.027,-0.033,-0.048,-0.008
MRPS27 isoform 2 (UniProt Q92552),0.067,-0.015,-0.105,-0.007,0.011,0.104,0.08,-0.04,0.049,-0.012,-0.029
NSMCE2 (UniProt Q96MF7),0.065,-0.027,-0.008,-0.046,-0.115,0.128,-0.04,0.055,-0.068,-0.069,-0.052
NUDT1 (UniProt P36639),0.159,0.145,1.01 (active),-0.129,-0.026,0.033,-0.073,-0.091,0.791,0.572,0.018
NCAPG (UniProt Q9BPX3),-0.062,-0.036,-0.118,-0.06,0.073,0.101,0.067,0.1,0.005,-0.016,0
NT5DC1 (UniProt Q5TFE4),-0.057,-0.052,-0.003,-0.012,-0.037,-0.013,0.003,0.025,-0.038,0.236 (active),0.039
MRPS5 (UniProt P82675),0.009,0.034,-0.057,0.013,0,0.125,0.023,-0.043,-0.039,-0.018,0.044
NASP (UniProt P49321),-0.009,-0.081,-0.06,-0.054,0.035,0.028,0.035,0.063,-0.034,-0.02,-0.007
MRPL34 (UniProt Q9BQ48),0.02,0.018,0.045,0.095,-0.041,0.035,0.004,0.053,0.09,-0.175,0.047
NOLC1 isoform 2 (UniProt Q14978),0.149,-0.031,-0.011,0.014,-0.043,0.009,0.109,-0.037,-0.037,-0.183,0.062
MKRN2 (UniProt Q9H000),-0.007,0,0.094,-0.044,0.104,0.228,0.042,0.047,0.052,-0.129,-0.038
OTUD4 (UniProt Q01804),0.006,0.026,0.071,0.001,-0.051,0.016,-0.016,0.02,0.033,-0.061,0.105
MRPS15 (UniProt P82914),0.039,0.06,-0.057,0.119,0.072,0.077,0.028,-0.114,0.085,-0.031,0.044
NEDD4 isoform 4 (UniProt P46934),-0.043,-0.027,-0.187,-0.074,0.029,-0.04,0.084,0.064,-0.008,0.013,-0.007
MITD1 (UniProt Q8WV92),0.016,-0.018,-0.387,-0.059,-0.08,0.057,-0.135,0.14,-0.176,0.228,-0.133
NUP160 (UniProt Q12769),0.031,-0.058,-0.066,-0.062,0.008,0.05,0.018,0.075,0.021,-0.09,0.03
PAAF1 (UniProt Q9BRP4),0.028,-0.011,-0.078,0.019,0.006,-0.013,-0.003,-0.001,0.014,-0.025,-0.023
NDUFB10 (UniProt O96000),-0.062,-0.06,-0.054,-0.022,-0.034,-0.053,0.031,0.021,-0.018,-0.006,0.003
NUMB (UniProt P49757),-0.088,-0.022,-0.002,-0.003,-0.041,0.037,0.009,0.007,-0.097,-0.032,-0.008
NDUFS7 (UniProt O75251),-0.025,-0.079,-0.113,-0.057,-0.011,0.103,0.013,-0.003,-0.066,-0.027,0.006
